# An excerpt weighted towards active compounds, which were near 19% of everything screened.
# Pf growth 48h: inhibits P. falciparum growth in the first generation, 48 h. P. falciparum luciferase growth in erythrocytes, 48 h. Potency, µM (top dose mostly 28.7 µM), for the others: at the top dose activity change, negative = inhibition, actives largely listed as inhibitors. 5.9% of 310,000 active; further: potency means the concentration at half of the fitted maximal effect; on the % scale 0 is the no-effect control and ±100 the full control effect
#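 Growth was read as firefly luciferase luminescence after a 48 h, 37 C, 5% CO2 exposure of compounds to reporter-bearing P. falciparum cultures (0.1% parasitemia, 2% hematocrit final) in Albumax-supplemented RPMI 1640.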
# Marburg entry inh: inhibitors of Marburg virus binding or cell entry | Potency, µM (highest dose often 37.8 µM), without a hit: at the top dose activity change, negative = inhibition, most hits filed as inhibitors | Marburg virus pseudotyped entry inhibition, cell reporter | 1.8% of 300,000 active; calls by dose curve; tested in HEK293 cells; further: potency means the concentration at half of the fitted maximal effect; on the % scale 0 is the no-effect control and ±100 the full control effect
# LASV entry inh: blocks Lassa virus binding to or entry into cells; AID 540256; Lassa virus pseudotype entry inhibition, cell reporter; 1.2% of 300,000 active; Potency, µM (highest dose often 37.9 µM), for inactives: at the highest dose activity change, negative = inhibition, actives largely listed as inhibitors; calls by dose curve; tested in HEK293 cells; further: potency means the concentration at half of the fitted maximal effect; on the % scale 0 is the no-effect control and ±100 the full control effect; nearly all actives have a fitted effect of over 50% in size
# Pf growth 96h: P. falciparum growth inhibition at 96 hours; P. falciparum luciferase reporter growth, 96 h; Potency, µM (highest dose often 28.7 µM), without a hit: top-dose activity change, negative = inhibition, usual class: inhibitors; 6.9% of 320,000 active; further: potency means the concentration at half of the fitted maximal effect; on the % scale 0 is the no-effect control and ±100 the full control effect
#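 Two parasite generations (96 h, 37 C, 5% CO2) of compound exposure in infected erythrocytes (0.05% parasitemia, 2% hematocrit). Luciferase-reporter P. falciparum; decreased luminescence indicates inhibited growth, aimed at apicoplast-acting delayed death.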
# Cycloheximide cs: affects cycloheximide protein synthesis inhibition readout, counter-screen; cell reporter, cycloheximide protein synthesis inhibition counterscreen; max response, %; 12% of 300,000 active; in the data active means max response mostly above about 13%, no sharp cut-off; inactive means mostly below about 14%; further: read at 38.3 µM for the half of the compounds with a filed dose; 0% is about no effect
# Shiga inhibitor: inhibitors of Shiga toxin in Vero cells; inhibition, % at 38.7 µM; 9.2% of 290,000 active; Vero cells, Shiga toxin protein synthesis inhibition reporter; in the data active means inhibition mostly above about 28%, no sharp cut-off; inactive means mostly below about 43%; further: 0% is about no effect
# The depositor's hits bear a star; ? = inconclusive; . = not tested or not shown; [ ] = remark or other dose. Unless noted, the call rests on the fitted dose curve; in most records, active means well fitted inhibition curve with a large enough effect; inconclusive means small, poorly fitted or top-dose-only effect, or another doubt; inactive means no such curve, though single readings can be large or run the other way.
SMILES,Pf growth 48h,Marburg entry inh,LASV entry inh,Pf growth 96h,Cycloheximide cs,Shiga inhibitor
CCN(CCCn1c(SCC#N)nc2ccccc2c1=O)c1ccccc1,?,9.2µM*,?,.,8,-8
CCOC(=O)c1cccc(NC(=O)Nc2ccc3c(c2)N(C)C(=O)c2ccccc2S3)c1,.,?,4%[46.1 µM],.,.,.
CC(CCc1ccccc1)NC(=O)C(=O)Nc1ccccc1 (stereo unspecified),114%,?,-16%,0%,56*,100*
CN1CCC(=NNC(=O)c2ccc(N(Cc3ccccc3Cl)S(C)(=O)=O)cc2)CC1,?,1%,?,?,-3,-13
O=C(COC(=O)Cc1ccc(S(=O)(=O)N2CCOCC2)s1)NCc1ccccc1,-3%,0%,19%,34%,-3,-9
COc1ccc(-c2ccc(C(=O)O)o2)c([N+](=O)[O-])c1,16%,0%[46.1 µM],13%[46.1 µM],?,11,2
COc1ccccc1CNC(=O)CSc1nn2c(=O)c(C(C)(C)C)nnc2s1,2.9µM*,-18%,?,?,-6,13
CCc1cc(C(=O)Nc2ccc(S(=O)(=O)NC3=NCCCCC3)cc2)sc1C,?,14%[46.1 µM],7%,4.1µM*,.,.
COc1ccc(C(=O)NCCc2c[nH]c3ccccc23)cc1S(=O)(=O)N1CCCCC1C (stereo unspecified),8.3µM*,?,?,13µM*,.,.
COc1cccc(CNC(=O)CNC(=O)c2cccs2)c1,11%,.,.,?,1,-6
CCN(Cc1ccccc1)C(=O)CSc1nncn1C,-1%,2%[46.1 µM],13%[46.1 µM],10%,1,6
CCc1ccc(-c2ccc(C(=O)Oc3ccc(Br)cc3)cc2)nc1,.,.,6%[46.1 µM],.,.,.
Cn1c(=O)c2c(SCC(=O)NCC3CCCO3)nc(-c3ccccc3Cl)nc2n(C)c1=O (stereo unspecified),?,1%,0%,?,1,-2
C/C=C/c1ccc(OCC(=O)OCC(=O)NC2CC2)c(OC)c1,22%,9%[46.1 µM],-24%[46.1 µM],-1%,-6,-7
Nc1ccc(C(=O)N/N=C\c2cc(N=Nc3cccc4ccccc34)ccc2O)cc1,2.9µM*,16µM*,?,3%,18*,30
COc1ccc(NS(=O)(=O)c2ccc(NC(=O)c3ccc(CN4CCOCC4)cc3)cc2)cc1,15µM*,?,?,-9%,8,-16
COc1ccc(C(=O)c2ccc(Cl)cc2)cc1,71%,13%,4%,41%,26,75
Cc1ccc(CNc2ccc([N+](=O)[O-])cc2C(N)=O)cc1,64%,.,.,27%,.,.
O=S(=O)(Nc1ccc(-c2nc3cccnc3s2)cc1)c1ccc(Cl)s1,49%,.,.,88%,33*,16*
O=C(/C=C/c1ccco1)Nc1ccccn1,255%,?,?,6%,36*,43*
O=C(CSc1nc2ccccc2[nH]1)Nc1ccc2[nH]c(=O)[nH]c2c1,-27%,17%,15%,29%,.,.
CCn1c(SCC(=O)N2CCCCCC2)nc2c(c1=O)SCC2,-10%,15%,-10%,5.9µM*,1,-1
CC(C)(C)C1CCc2c(sc(NC(=O)c3cc(C4CC4)on3)c2C#N)C1 (stereo unspecified),.,.,.,2%,-2,21
COc1cc2c(cc1NC(=O)CSc1ccccc1)oc1ccccc12,36%,3%,1%,35%,29*,19
O=C1/C(=C/c2ccc(N3CCOCC3)o2)SC(=Nc2ccccc2)N1CCc1c[nH]c2ccccc12,9.3µM*,?,7.1µM*,1.7µM*,-6,-34
SMILES,Pf growth 48h,Marburg entry inh,LASV entry inh,Pf growth 96h,Cycloheximide cs,Shiga inhibitor
COc1ccc(CN2CN(S(=O)(=O)c3cccs3)c3nc4ccccc4nc32)cc1,?,0%,30%,?,48*,80*
Cc1cc(C)n(C(C)CNC(=O)c2ccc3c(c2)OCO3)n1 (stereo unspecified),18%,13%[46.1 µM],?,-20%,4,11
Cc1ccc(C(=O)N2CCN(c3ccc(F)cc3)CC2)cc1S(=O)(=O)N1CCCCC1,?,?,?,9.3µM*,1,-4
COc1ccc(CN2CCNC(=O)C2CC(=O)N(C)CCC2CCOCC2)cc1OC (stereo unspecified),8%,.,.,?,-2,-9
O=S(=O)(Nc1nc2cc3c(cc2nc1Cl)OCCO3)c1ccccc1,15µM*,-4%,-23%,16%,-2,-3
O=C(O)CSc1nc2ccc(C(=O)c3ccccc3)cc2[nH]1,16%,0%,5%,?,-4,-2
CC(C)(C)C1CCc2c(sc(NC(=O)CSc3nnc(-c4ccccc4)o3)c2C#N)C1 (stereo unspecified),20%,-1%,3%,?,3,-4
